PKM2 inh: blocks activity of human pyruvate kinase M2. purified PKM2, ATP generation, Kinase-Glo luminescence. Potency, µM (doses to about 57.5 µM), without a hit: at the highest dose activity change, negative = inhibition, most hits filed as inhibitors. 260,000 tested, 0.058% active. AID 1634; further: potency means the concentration at half of the fitted maximal effect; nearly all actives have a fitted effect of over 60% in size
Target sequence (P14618 whole entry, looked up): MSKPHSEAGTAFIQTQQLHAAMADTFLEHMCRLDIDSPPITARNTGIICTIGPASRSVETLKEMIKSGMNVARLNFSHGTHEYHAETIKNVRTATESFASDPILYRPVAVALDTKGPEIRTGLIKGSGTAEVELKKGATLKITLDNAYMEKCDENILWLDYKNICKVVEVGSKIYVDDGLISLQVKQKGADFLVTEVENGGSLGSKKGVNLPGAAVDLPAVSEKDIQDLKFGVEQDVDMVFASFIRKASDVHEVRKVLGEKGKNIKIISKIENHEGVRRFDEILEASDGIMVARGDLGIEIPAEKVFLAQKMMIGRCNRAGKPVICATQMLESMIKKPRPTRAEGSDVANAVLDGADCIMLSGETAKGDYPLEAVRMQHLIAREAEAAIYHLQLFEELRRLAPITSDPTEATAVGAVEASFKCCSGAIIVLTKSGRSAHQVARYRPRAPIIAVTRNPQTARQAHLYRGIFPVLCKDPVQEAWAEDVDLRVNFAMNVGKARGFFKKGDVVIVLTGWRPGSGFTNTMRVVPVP
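Enzyme run at intermediate activity with final 0.1 mM ADP, 0.5 mM PEP (50 mM imidazole pH7.2, 50 mM KCl, 7 mM MgCl2), incubated 1 h at r.t. ATP formed read by Kinase-Glo luminescence, normalized to no-enzyme (full inhibition) and uninhibited wells.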
PKM2 inh CRC: dose-dependently blocks human pyruvate kinase M2 activity; shares compounds with PKM2 inh; purified hPK-M2, Kinase-Glo ATP luminescence, 1 h; Potency, µM (top dose mostly 57.5 µM), inactives show top-dose activity change, negative = inhibition, actives largely listed as inhibitors; 55 tested, 50% active; AID 2263
PKM2 FLuc cs: blocks firefly luciferase, flagging PKM2 inhibitor artifacts; AID 2265; Kinase-Glo firefly luciferase, luminescence, 8 min; 55 tested, 30% active; shares compounds with PKM2 inh; Potency, µM (doses to about 57.5 µM), without a hit: at the top dose activity, negative = inhibition, usual class: inhibitors
PKM2 LDH couple: PKM2 (human) inhibition, NADH coupled readout; 55 tested, under 10 active; AID 2267; purified hPK-M2, LDH-coupled NADH fluorescence kinetic; Potency, µM (series often up to 57.5 µM), without a hit: top-dose activity change, negative = inhibition, most hits filed as inhibitors; shares compounds with PKM2 inh
* marks the source's active call; other numbers are inactive results; ? = inconclusive; . = no result given. The entries come from a sample that favours hits as a whole. The call rests on the fitted dose curve; in most records, active means well fitted curve in the direction sought with a large enough effect; inconclusive means small, poorly fitted or top-dose-only effect, or another doubt; inactive means no such curve, though single readings can be large; an effect the other way counts as inactive or inconclusive.

SMILES | PKM2 inh | others
COc1cc(/C=N/NC(=O)c2cccs2)ccc1O | 0.6%
O=C(CN(CCc1ccccc1)S(=O)(=O)c1ccc(Br)cc1)N/N=C/c1ccccc1C(=O)O | -6.0%
CC1=C(C(=O)OCc2ccccc2)C(c2cccc(F)c2)NC(=O)N1 (stereo not drawn) | 0.6%
Cc1nc2ccc(S(=O)(=O)NCC(=O)N(C)Cc3ccco3)cc2s1 | 35.1%
O=c1c2ccccc2sn1-c1cc(S(=O)(=O)N2CCOCC2)ccc1N1CCCC1 | 3.55µM* | PKM2 inh CRC=6.51µM*;PKM2 FLuc cs=1.3%;PKM2 LDH couple=?
Cc1ccccc1-c1nc(-c2ccccn2)no1 | 8.91µM* | PKM2 inh CRC=11.6µM*;PKM2 FLuc cs=5.17µM*;PKM2 LDH couple=-3.0%
Cc1cc2c(NC(=O)Nc3ccc(C(C)(C)C)cc3)cccc2nn1 | 1.2%
NC(=O)c1oc2ccccc2c1NC(=O)CCc1ccccc1 | 5.5%
Nc1ccc2nc(Cc3ccccc3)[nH]c2c1 | 80.3%
CC(=O)N1N=C(c2ccccc2O)CC1c1cccs1 (stereo not drawn) | 37.9%
O=C1/C(=C/c2ccc(Cl)cc2)NC(=S)N1Cc1cccnc1 | 40.3%
COc1cccc(CNC(=O)CCC2CCCN(C(=O)c3cc(C4CC4)[nH]n3)C2)c1 (stereo not drawn) | 139.1%
CC(=O)c1c(C)[nH]c(C(=O)N(C)C(c2ccccc2)c2ccccc2)c1C | 53.5%
O=C1COc2ccc(S(=O)(=O)Nc3ccc4c(c3)OCO4)cc2N1 | 47.5%
O=C(NNC(=O)c1cc2cc(Br)ccc2oc1=O)c1ccc(O)cc1O | 53.8%
CC(C)(C)CN1CCNC(=O)C1CC(=O)NCCc1ccccc1F (stereo not drawn) | 55.2%
CCOC(=O)c1cnc(SCC(=O)c2ccc3c(c2)OCCO3)nc1N | 105.7%
Cc1ccc2nc(-c3ccc(C)o3)c(NC3CCCC3)n2c1 | . | PKM2 inh CRC=10.9%;PKM2 FLuc cs=0.8%;PKM2 LDH couple=?
O=C(Nc1ccc(-c2ccc3nncn3n2)cc1)c1ccc(Br)o1 | 60.1%
O=C(c1cc(S(=O)(=O)N2CCOCC2)ccc1Cl)N1CCN(c2ccccn2)CC1 | 87.3%
COc1ccc(C(=O)Nc2ncc3c(n2)CC(c2ccco2)CC3=O)cc1 (stereo not drawn) | 37.9%
COc1ccc(-c2ccc(Nc3ccc(C(=O)N4CCOCC4)cc3)nn2)cc1OC | 4.7%
COc1cc(F)ccc1S(=O)(=O)n1c(C)nc2ccccc21 | -2.0%
CCc1nc(SCC(=O)Nc2ccc(OC)cc2[N+](=O)[O-])n[nH]1 | 90.0%
O=C(O)c1ccc(NC(=S)NC(=O)c2ccc(-c3ccccc3)cc2)cc1 | 49.4%
SMILES | PKM2 inh | others
CCOC(=O)c1sc(S(C)=O)c2c1CCc1conc1-2 (stereo not drawn) | 65.8%
CNS(=O)(=O)c1ccc(NCC2COc3ccccc3O2)c([N+](=O)[O-])c1 (stereo not drawn) | 42.6%
COc1ccc(/C(N)=N/OC(=O)c2ccco2)cc1 | 17.8µM*
COc1cccc(CNC(=O)CCC2CCCN(C(=O)c3ccc(OC)o3)C2)c1 (stereo not drawn) | 62.4%
COc1ccc(C(=O)Nc2cccc(OC)c2)cc1 | ? | PKM2 inh CRC=?;PKM2 FLuc cs=?;PKM2 LDH couple=-9.6%
O=C(COc1ccc(S(=O)(=O)N2CCOCC2)cc1Cl)NCC1CCCO1 (stereo not drawn) | 33.5%
Cc1nc2ccc(N=NN(C)C)cc2[nH]1 | 61.5%
COc1ccc(OC)c2c(C)c(C)[nH]c12 | 51.0%
Cc1ccc(-n2nc(-c3ccco3)cc2C(=O)O)c(C)c1 | 60.0%
COc1ccc(-c2nc(-c3ccccn3)no2)cc1 | 3.55µM* | PKM2 inh CRC=5.8µM*;PKM2 FLuc cs=3.26µM*;PKM2 LDH couple=-11.7%
Cc1ccc(-c2nc3cnccn3c2Nc2ccc3c(c2)OCO3)o1 | 66.5%
O=C(CNC(=O)c1ccc(Br)o1)OCC(=O)c1cccc([N+](=O)[O-])c1 | 59.1%
O=C(Nc1nc2ccccc2n1CCOc1ccccc1)c1ccco1 | -5.8%
COc1ccc(NC(=O)Nc2ccccc2C(N)=O)cc1 | 25.1µM*
O=C(CN1CCCCC1)Nc1ccc(Br)cc1[N+](=O)[O-] | 33.8%
COC(=O)N1[C@H](C)C=C[C@]1(Cc1ccccc1)C(=O)NCc1ccc(C)o1 | 44.7%
Fc1ccccc1-c1ccc(-c2nc3ccc(Cl)cn3c2Nc2ccc(Cl)cc2)o1 | . | PKM2 inh CRC=13.9%;PKM2 FLuc cs=5.3%;PKM2 LDH couple=2.3%
Cc1ccc(-c2nc3ccccn3c2Nc2ccccc2C)o1 | . | PKM2 inh CRC=10.0%;PKM2 FLuc cs=2.2%;PKM2 LDH couple=4.61µM*
COc1ccc(-c2cn3ccccc3n2)cc1OC | 8.91µM* | PKM2 inh CRC=?;PKM2 FLuc cs=?;PKM2 LDH couple=?
Cc1ccc2nc(-c3ccco3)c(Nc3ccccc3)n2c1 | . | PKM2 inh CRC=-0.5%;PKM2 FLuc cs=-0.6%;PKM2 LDH couple=?
Cc1ccc(-c2cc(C(=O)Nc3ccccn3)c3ccccc3n2)o1 | 32.7%
Cc1nc2cc(NCc3ccccc3O)ccc2n1Cc1ccccc1 | 109.5%
C[C@H](NC(N)=O)C(=O)N1CCN(S(=O)(=O)c2ccc3ccccc3c2)CC1 | 38.3%
O=c1[nH]c2ccccc2nc1Cc1ccc([N+](=O)[O-])cc1 | 37.7%
Cc1nn(CCC(=O)N2CCN(S(=O)(=O)c3ccccc3)CC2)c(C)c1C | 83.4%
SMILES | PKM2 inh | others
CCCN1CNC(=S)N(c2ccccc2OCC)C1 | 45.0%
C=C1C(=O)C=C2CN(C(=O)c3ccccc3)[C@@](Cc3ccc(OC)cc3)(C(=O)OC)[C@@H]12 | 42.1%
CNCc1nc2ccccc2[nH]1 | 58.7%
c1ccc2c(SCc3cn4ccccc4n3)nncc2c1 | 81.4%
COc1cccc(NC(=O)CSc2nnc(C)s2)c1 | 41.6%
Cc1ccc2nc(-c3ccc(C)o3)c(Nc3ccc4c(c3)OCO4)n2c1 | . | PKM2 inh CRC=11.8%;PKM2 FLuc cs=1.7%;PKM2 LDH couple=-5.8%
CS(=O)(=O)Nc1ccc(C2=NN(C(=O)c3ccco3)C(c3ccccc3F)C2)cc1 (stereo not drawn) | 118.5%
COC(=O)[C@@]1(Cc2ccc(OC)cc2)[C@H]2c3cc(C(=O)N(C)C)n(Cc4ccc(C)o4)c3C[C@H]2CN1C(=O)c1ccccc1 | 89.2%
CN(C)c1ccc(CNS(=O)(=O)c2ccc3c(c2)C(C)(C)C(=O)N3C)cc1 | 49.2%
CC(=O)Nc1nnc(-c2ccccn2)o1 | -1.7%
O=C(Nc1ccc2oc(-c3ccccc3F)nc2c1)c1ccc2c(c1)OCCO2 | 4.5%
O=C(O)CSc1cc(C(=O)c2ccccc2O)cn2c(=O)c3c4c(sc3nc12)CCCC4 | 35.9%
COc1cccc(S(=O)(=O)N2CCN(C(=O)c3ccco3)CC2)c1 | 41.4%
Cc1noc(C)c1S(=O)(=O)N1CCC(C(=O)Nc2ccccn2)CC1 | 39.3%
Cc1cc(N)n(-c2ccc(S(=O)(=O)c3ccc(C(C)C)cc3)cc2)n1 | 45.1%
COc1cccc2nc3cc(C)c(C)cc3nc12 | 14.1µM*
Cc1ccc(CNC(=O)C2CC(c3cccc([N+](=O)[O-])c3)=NO2)o1 (stereo not drawn) | 58.3%
Cc1cc(C)n2c(Nc3ccc4c(c3)OCCO4)c(-c3ccc(C)o3)nc2n1 | 43.5%
Cc1ccsc1C(=O)N/N=C/c1ccc2c(c1)OCO2 | 12.6µM*
Cc1ccc(-c2nc3ccc(Cl)cn3c2Nc2ccccc2)o1 | . | PKM2 inh CRC=14.3%;PKM2 FLuc cs=1.9%;PKM2 LDH couple=-21.0%
Cc1cccc(C)c1NC(=S)N/N=C/c1ccccc1C(=O)O | -4.4%
CNc1nc(-c2ccccc2)[n+](-c2ccc(C)cc2)s1 | 10µM*
O=C(CCc1ccccc1)N1CCN(S(=O)(=O)c2cccs2)CC1 | 83.5%
Cc1ccc(-n2[nH]c(C)c(/C=N/c3ccccn3)c2=O)cc1 | 11.2µM* | PKM2 inh CRC=?;PKM2 FLuc cs=?;PKM2 LDH couple=-10.8%

Screening results deposited in PubChem BioAssay by National Center for Advancing Translational Sciences (NCATS).
